# Assay outcomes (PubChem)
# HT1080 IDH1KD tx = toxicity to HT-1080 IDH1 knockdown cells (counter line); HT-1080 IDH1 knockdown viability, ATP luminescence, 48 h; Potency, µM (top dose mostly 46.1 µM), usual class: cytotoxic; actives 2% (n = 360,000); AID 686971
#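 CellTiter-Glo luminescence after 48 h compound exposure at 37 degrees C of IDH1-knockdown HT-1080 cells in 5% FBS RPMI. %Activity scaled between DMSO wells and cell-free media wells, with curves fitted and assigned curve classes.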
# IL1B secr inh = blocks inflammasome-driven IL-1 beta release. THP-1 LPS/ATP IL-1B secretion, AlphaLISA, 16 h; stronger effect = lower value. activity change, % at 57.5 µM. actives 4.7% (n = 360,000). AID 743279; in the data active = activity change below about -50%; inconclusive = mostly about -30% to -49%
#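 Secreted IL-1B measured by AlphaLISA bead assay after 16 h compound exposure of THP-1 cells; compounds (final up to 57.5 uM) added 1 h before LPS (250 ng/mL) and ATP (1.25 mM) stimulation; lower signal means less secretion.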
# HT1080-NT tox = kills 2HG-producing HT-1080-NT fibrosarcoma cells; HT-1080-NT fibrosarcoma viability, CellTiter-Glo ATP luminescence, 48 h; Potency, µM (series often up to 46.1 µM), actives largely listed as cytotoxic; actives 1.6% (n = 360,000); AID 686970;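 note: NT is the 2HG producing partner of a matched IDH1 knockdown line; nearly all actives have a fitted effect of over 55% in size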
#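 750 cells/well, RPMI + 5% FBS; 2 h settle, compound pin-transfer, 48 h at 37 degrees C. CellTiter-Glo 10 min RT, luminescence. Normalized to DMSO and media-only wells.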
# DT40 TDP1 no CPT = qHTS for Inhibitors of human tyrosyl-DNA phosphodiesterase 1 (TDP1): qHTS in cells in absence of CPT; DT40 Tdp1-/- hTDP1 cells, no CPT, ATP luminescence, 48 h; actives 15% (n = 420,000); Potency, µM (series often up to 46.2 µM), hits mostly inhibitors; note: nearly all actives have a fitted effect of over 55% in size
#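 Chicken DT40 Tdp1-/- cells stably complemented with human TDP1 were seeded at 400 cells/well with DMSO in place of 20 nM camptothecin. After compound pinning, cells grew at least 48 hr at 37 °C; viability read by CellTiter-Glo luminescence.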
# DT40 TDP1 CPT = growth inhibition of DT40 Tdp1-/-;hTDP1 cells with camptothecin (screen for TDP1 inhibitors) | actives 12% (n = 420,000) | chicken DT40 Tdp1-/-;hTDP1 cells + 20 nM CPT, ATP luminescence, 48 h | Potency, µM (top dose mostly 46.2 µM), actives largely listed as inhibitors | AID 686979; note: nearly all actives have a fitted effect of over 55% in size
#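 Chicken DT40 Tdp1-/- cells complemented with human TDP1, 400 cells/well, exposed to compounds plus 20 nM camptothecin for at least 48 h at 37 C; viability read as ATP content by CellTiter-Glo luminescence.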
# Hits are given with their value; - = inactive; ? = inconclusive; . = no result shown; [ ] = remark or other dose. Rows were chosen to be rich in hits. Some 19% of all compounds tested hit in one or more screens of this group. Unless noted, calls come from the whole dose curve; as a rule, active = well fitted curve in the direction sought with a large enough effect; inconclusive = small, poorly fitted or top-dose-only effect, or another doubt; inactive = no such curve, though single readings can be large; an effect the other way counts as inactive or inconclusive.
SMILES,HT1080 IDH1KD tx,IL1B secr inh,HT1080-NT tox,DT40 TDP1 no CPT,DT40 TDP1 CPT
CCCNC(=O)C1(C)CCCN(Cc2ccc(-c3ccccn3)cc2)C1 (stereo unspecified),-,-,-,13µM,16µM
O=C(NN=Cc1ccc2c(c1)CCC2)c1ccccc1[N+](=O)[O-],-,-,-,18µM,23µM
CN(C)c1ccc(CNC(=O)CCc2ccc(S(=O)(=O)N3CCCCCC3)cc2)cc1,-,-64,-,15µM,?
O=C(Cn1cc(S(=O)(=O)Cc2cccc(Cl)c2)c2ccccc21)Nc1ccccc1Cl,.,.,.,-,-
COc1ccc(S(=O)(=O)NCc2ccncc2)cc1NC(=O)c1ccccc1,-,-,?,16µM,21µM
Cc1ccnc(SCC(=O)N2CCN(c3cccc(Cl)c3)CC2)n1,-,-,-,?,-
CC(=O)Nc1ccc(-c2ccnc3c2CC(C(=O)Nc2cccc(Oc4ccccc4)c2)O3)cc1 (stereo unspecified),15µM,?,?,21µM,?
COc1ccc(O)c(/C=N/NC(=O)CCC(=O)Nc2cccc(C)c2)c1,?,-,?,20.6µM,20.6µM
O=c1c2cc(F)ccc2[nH]c(=S)n1CCCN1CCOCC1,-,-,-,-,-
Cn1c(=O)c2c(nc(OCCc3ccccc3)n2C)n(C)c1=O,-,-,-,-,?
COc1ccc(CCn2c3c(c(=O)[nH]c2=S)CN(C)CN3)cc1OC,-,.,-,-,-
Cc1ccc(NC(=O)CNCc2ccc(Cl)cc2Cl)cc1S(=O)(=O)N(C)C,-,-,-,18.4µM,?
O=C(Oc1cccc2cccnc12)c1cccc(N2C(=O)C3C4CCC(C4)C3C2=O)c1 (stereo unspecified),?,-81.4,?,4.61µM,4.11µM
CC1Cc2cc(S(=O)(=O)NCc3ccc(Cl)cc3)ccc2N1C(=O)C1CCC1 (stereo unspecified),.,.,.,13µM,23µM
COc1ccc(C2C=CC(=O)CC2)c(OC)c1 (stereo unspecified),?,-76,?,?,?
CC(C)(C)NC(=O)C(C1CC1)n1c(=O)c(-c2ccco2)nc2ccccc21 (stereo unspecified),-,-,-,16µM,?
COC(=O)c1cnn(-c2nc(OC)cc(OC)n2)c1C,-,-,-,?,-
Cc1ccc(-c2csc(NC(=O)c3ccco3)n2)cc1C,-,-,-,?,-
COc1ccc2c(c1)C(=O)C1NC(=O)NC(=O)C1(Br)N2 (stereo unspecified),-,-,-,-,-
CC(NC(=O)Oc1cccc2ccccc12)c1ccccc1 (stereo unspecified),-,-,-,26µM,?
CCOc1ccc(C(=O)Nc2cccc(NC(=O)c3cccs3)c2)cc1[N+](=O)[O-],-,-,-,18µM,?
CCN1CCN(c2ccc(N3CCN(C(=O)c4ccc(Br)o4)CC3)nn2)CC1,-,-,-,-,?
O=C1OCC2=C1C(c1ccc(F)cc1)c1cc3c(cc1N2)OCO3 (stereo unspecified),0.12µM,-,0.18µM,0.033µM,0.16µM
Nc1nc2ccccc2cc1-c1cccs1,-,-,-,-,-
COc1ccc(NC(=O)CCS(=O)(=O)c2ccc(Cl)cc2)cc1,-,-,-,-,-
SMILES,HT1080 IDH1KD tx,IL1B secr inh,HT1080-NT tox,DT40 TDP1 no CPT,DT40 TDP1 CPT
CCOC(=O)COc1ccc(S(=O)(=O)N2CCN(c3ccccc3)CC2)cc1,-,-,-,-,-
O=C(O)CCc1ncc(C(F)(F)F)cc1Cl,-,-,-,-,-
COc1ccc(-c2noc(CCCC(=O)NC3CCCC3)n2)cc1,-,-,-,16µM,16µM
COc1ccc(C(=O)Nn2c(CC(C)C)nc3cc(Cl)ccc3c2=O)c(OC)c1,-,-,-,21µM,?
CCCc1cc(=O)[nH]c(SCC(=O)N2CC3(C)CC2CC(C)(C)C3)n1 (stereo unspecified),-,-,-[9.24 µM],-,-
COc1ccccc1N1CCN(C(=O)c2cc3c(s2)CCC3)CC1,-,-,-,29µM,?
Cc1ccc(S(=O)(=O)n2c(C)nc3ccccc32)cc1,-,-,-,-,-
COCCCNS(=O)(=O)c1ccc(SC)cc1,-,-,-,?,-
O=C1C2C3C=CC(CNS(=O)(=O)c4ccccc4[N+](=O)[O-])(O3)C2C(=O)N1c1ccccc1 (stereo unspecified),-,-,-,-,?
CCC(C)[C@H](NC(=O)N1CCN(C)CC1)C(=O)OC (stereo partly specified),-,-,-,-,-
O=C(NN(c1ccccc1)c1ccccc1)c1ccc([N+](=O)[O-])o1,?,-93,?,?,?
COc1ccc(C(C)NC(=O)CN(c2cc(OC)ccc2OC)S(=O)(=O)c2ccccc2)cc1 (stereo unspecified),.,.,.,?,20.6µM
O=C(c1ccc(CS(=O)(=O)c2ccc(Br)cc2)o1)N1CCOCC1,-,-,-,-,-
CC(=O)C1C(=O)C=C(c2ccco2)CC1c1ccccc1 (stereo unspecified),-,-,-,18µM,?
COc1ccc(-c2nc3ccccc3o2)cc1NC(=O)c1ccc(-c2ccc(Br)cc2)o1,.,.,.,-,-
CCOC(=O)C1(CC2CC2)CCN(Cc2cn[nH]c2-c2cccc(F)c2)CC1,-,-,-,18.4µM,?
Cc1ccc(-c2nc(CN(C)C3CCOCC3)c(C)o2)s1,-,-,-,-,-
Cc1ccc(C)c(N2CCN(C(=O)C3CCCN(S(=O)(=O)c4ccc5c(c4)oc(=O)n5C)C3)CC2)c1 (stereo unspecified),.,.,.,12µM,16µM
COc1cccc2sc(N3CCN(C(=O)c4ccc([N+](=O)[O-])o4)CC3)nc12,-,-83.9,-,18.4µM,20.6µM
Nc1nc(NCC2CCCO2)nc(Nc2ccccc2)c1[N+](=O)[O-] (stereo unspecified),-,-,-,?,?
C#CCOCCOCCOCCNc1nc(N2CCN(C(=O)CCCCCCCCCCNC(=O)[C@@H](CCC(=O)O)n3cc(CCCCCN)nn3)CC2)nc(N2CCN(C(=O)CCCCCCCCCCNC(=O)[C@H](CO)n3cc(CCCSC)nn3)CC2)n1,-,-55.8,-,-,13µM
COC(=O)N=Nc1c(O)n(Cc2ccccc2)c2ccccc12,-,-,?,?,-
CN(CC(=O)Nc1cccc(S(=O)(=O)N2CCCC2)c1)CC(=O)Nc1ccc(Cl)c(C(F)(F)F)c1,18µM,-66,9.2µM,16µM,?
Cc1ncsc1CCOC(=O)c1ccc(N2CCOCC2)c([N+](=O)[O-])c1,-,-,-,-,-
C1=Nc2c(Nc3ccccc3)ncnc2Oc2ccccc21,?,-,?,10µM,9.2µM
O=C(c1ccc(Cl)cc1)c1oc2ccccc2c1CS(=O)c1ccccc1 (stereo unspecified),-,-,-,?,?
COc1ccc(N(C(=O)c2ccco2)S(=O)(=O)c2cc(Cl)c(Cl)cc2Cl)cc1,?,-,?,?,18.4µM
COc1ccc([N+](=O)[O-])cc1NC(=O)COC(=O)C12CC3CC(CC(O)(C3)C1)C2,-,-,-,?,-
